Compound activity as filed in PubChem BioAssay.
Many of the other results were omitted from the sample, so hits are more common in it than they were.
Shiga toxin inh = Shiga toxin inhibition. inhibition, % at 38.7 µM. Vero cells, Shiga toxin protein synthesis inhibition reporter. hit rate 9.2% among 290,000; in the data active = inhibition mostly above about 28%, no sharp cut-off; inactive = mostly below about 43%
TbPYK inhibitor = T. brucei pyruvate kinase inhibition | TbPYK enzyme, Kinase-Glo Plus ATP luminescence, 45 min | hit rate 0.12% among 410,000 | Potency, µM (titrated, usually from 76.8 µM), usual class: inhibitors; note: nearly all actives have a fitted effect of over 50% in size
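Glycolytic pyruvate kinase of T. brucei was incubated with substrate, test compound and 130 uM ADP for 45 minutes at room temperature. Luminescent Kinase-Glo Plus signal was measured after 10 minutes.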
Cycloheximide cs = counter-screen hit for Shiga toxin inhibitors, cycloheximide; cell reporter, cycloheximide protein synthesis inhibition counterscreen; max response, %; hit rate 12% among 300,000; in the data active = max response mostly above about 13%, no sharp cut-off; inactive = mostly below about 14%; note: read at 38.3 µM for the half of the compounds with a filed dose
Sm TGR block = inhibitors of Schistosoma mansoni thioredoxin glutathione reductase. Potency, µM (series often up to 114 µM), hits mostly inhibitors. hit rate 3% among 360,000. AID 485364. purified TGR, DTNB reduction, TNB absorbance 405 nm; note: nearly all actives have a fitted effect of over 60% in size
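TGR 20 nM + NADPH 100 uM (dispensed conc.), cpd preinc 15 min RT; start with NADPH (500 uM addition) then DTNB (15 mM addition). Kinetic TNB absorbance, 405 nm filter. Four-parameter Hill fit across titration.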
FBPA Giardia inh = Giardia lamblia aldolase inhibition; A8B2U2; purified Giardia FBPA; Potency, µM (series often up to 59.6 µM), usual class: inhibitors; hit rate 0.71% among 290,000; AID 2451; note: nearly all actives have a fitted effect of over 55% in size
Target sequence (A8B2U2 whole entry, looked up): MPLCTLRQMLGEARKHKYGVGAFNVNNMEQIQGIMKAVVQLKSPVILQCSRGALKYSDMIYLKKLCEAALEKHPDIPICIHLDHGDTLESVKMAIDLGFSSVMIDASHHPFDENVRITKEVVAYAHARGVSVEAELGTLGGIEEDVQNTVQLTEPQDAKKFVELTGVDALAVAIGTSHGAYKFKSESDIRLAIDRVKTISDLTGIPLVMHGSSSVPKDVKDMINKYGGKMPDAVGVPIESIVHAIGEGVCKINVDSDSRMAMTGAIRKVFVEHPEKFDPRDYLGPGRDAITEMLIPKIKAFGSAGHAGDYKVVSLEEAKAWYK
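Giardia FBPA (40 nM reagent) was preincubated 10 min at RT with compound (up to 57.5 uM final), then substrate plus GAPDH/TPI/NAD/arsenate coupling system with diaphorase/resazurin was added; resorufin fluorescence (525/598 nm) was read after 20 min.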
LmPK inhibitor = blocks Leishmania mexicana pyruvate kinase activity | Q27686 | purified LmPK, Kinase-Glo ATP luminescence, 1 h | Potency, µM (series often up to 57.5 µM), hits mostly inhibitors | hit rate 0.37% among 290,000 | AID 1721
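In 50 mM imidazole pH 7.2 with 7 mM MgCl2, LmPK (0.1 nM) turned over PEP (0.5 mM) and ADP (0.1 mM) for 1 h at room temperature. Luciferase read-out of ATP.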
Of the large screens only hits and unclear results are named; the others gave an inactive call. Unless noted, calls come from the whole dose curve; as a rule, active = well fitted curve in the direction sought with a large enough effect; inconclusive = small, poorly fitted or top-dose-only effect, or another doubt; inactive = no such curve, though single readings can be large; an effect the other way counts as inactive or inconclusive.

Cc1ccc(CC(=O)Nc2c(C(=O)N3CCN(c4ccccc4)CC3)oc3ccccc23)cc1	none (no result: Shiga toxin inh, Cycloheximide cs, FBPA Giardia inh, LmPK inhibitor)
O=C(COc1cc(Cl)c(Cl)cc1Cl)Nc1cccc(O)c1	Shiga toxin inh 115, Cycloheximide cs 38
COc1ccc(Cn2cc([N+](=O)[O-])nc2C)cc1[N+](=O)[O-]	none
O=c1c(-c2cc(F)cc(F)c2)nc2cnc(Oc3ccccc3)nc2n1C1CC1	none (no result: Shiga toxin inh, Cycloheximide cs, Sm TGR block, LmPK inhibitor)
O=C(NCc1cccs1)C1CC(c2ccc(Cl)c(Cl)c2)=NO1 (stereo not given)	none
O=C1NC(=O)N(Cc2ccccc2)C(=O)/C1=C\c1ccco1	TbPYK inhibitor inconclusive
CC1=CN2C(=N)/C(=C/c3cn(CCCOc4ccccc4C)c4ccccc34)C(=O)N=C2S1	Shiga toxin inh 24, Cycloheximide cs 67, Sm TGR block inconclusive
O=c1c2c3c(sc2nc2sc(CN4CCOCC4)cn12)CCCC3	Shiga toxin inh active, Cycloheximide cs 17.9
O=C(/C=C/c1ccco1)NC1=NCCS1	Shiga toxin inh 42.7, Cycloheximide cs 61.1, Sm TGR block 44.7µM
COc1cccc(C2=CC(c3ccccc3F)n3ncc(C(=O)Nc4ccc(F)cc4)c3N2)c1 (stereo not given)	none (no result: Shiga toxin inh, Cycloheximide cs, FBPA Giardia inh, LmPK inhibitor)
CC(C)NC(=O)NC(=O)COc1c(F)c(F)cc(F)c1F	none
CCCCn1c(O)c(/C=N/NC(=O)c2ccncc2)c(=O)[nH]c1=O	none
Cc1cc(N)n(-c2nc(-c3cccnc3)nc3ccccc23)n1	Shiga toxin inh 64, Cycloheximide cs 33
COc1cc(NC(=O)c2ccc(N)nc2)cc(C(=O)Nc2cccc(C(F)(F)F)c2)c1	Shiga toxin inh 55
COc1ccc(C(=O)N2CCc3ccc(NC(=O)c4ccccn4)cc3C2)cc1F	Shiga toxin inh 56, Cycloheximide cs 42
NNc1ncnc2c1cnn2-c1ccccc1	Cycloheximide cs 38
COc1ccccc1N1C(=O)C2C3C=CC(C3)C2C1=O (stereo not given)	none
c1ccc(-c2csc(Nc3ccc4c(c3)OCCO4)n2)cc1	Shiga toxin inh 97.2, Cycloheximide cs 54.1
Cc1cc(S(=O)(=O)N2CCOCC2)ccc1OCC(=O)NCc1ccco1	none
C=C(C)C1CC=C(C)/C(=N/NC(=S)Nc2ccccc2)C1 (stereo not given)	Cycloheximide cs 21
CCOC(=O)c1sc2nccc(N(C)C)c2c1N=CNOC	none
O=C(Nc1cc(Cl)ccc1O)c1cc(-c2ccco2)on1	Shiga toxin inh 80, Cycloheximide cs 40
O=C(c1ccco1)n1nc(NCc2ccccc2)nc1NCc1ccccc1	Shiga toxin inh 37, Cycloheximide cs 9.9
COC(=O)c1ccccc1NC(=S)NC(NC(=O)c1ccco1)C(Cl)(Cl)Cl (stereo not given)	TbPYK inhibitor inconclusive
Cc1ccc(CN(C)C(=O)c2cccc(S(=O)(=O)N3CCc4ccccc4C3)c2)o1	TbPYK inhibitor inconclusive, Sm TGR block 28µM (no result: Shiga toxin inh, Cycloheximide cs, FBPA Giardia inh, LmPK inhibitor)
O=C(NCc1cccnc1)c1cccc(S(=O)(=O)N2CCCC2)c1	Cycloheximide cs 51.5
O=C(O)c1cc(-c2ccccc2)nc2ccccc12	none
NS(=O)(=O)c1ccc(N/C=C\C(=O)c2ccc3ccccc3c2)cc1	Cycloheximide cs 31.1
COc1cc(C)c(NC(=S)Nc2ccc(C)c(Cl)c2)cc1OC	none
COc1ccc(Oc2ncc3nc(C)c(=O)n(Cc4ccc(F)cc4)c3n2)cc1	none (no result: Shiga toxin inh, Cycloheximide cs, Sm TGR block, LmPK inhibitor)
COc1cc(OC)cc(C(=O)OCC(=O)NCc2ccco2)c1	Sm TGR block inconclusive (no result: Shiga toxin inh, Cycloheximide cs, FBPA Giardia inh, LmPK inhibitor)
Cc1cccc(NC(=O)CSc2nsc(SCC(=O)Nc3cccc(C)c3)c2C#N)c1	Cycloheximide cs 12
COc1ccc(-c2csc(Nc3ncccc3C)n2)cc1	LmPK inhibitor inconclusive
O=C(Nc1ccc(F)cc1F)c1cc(-c2ccco2)nc2ccccc12	TbPYK inhibitor inconclusive, Sm TGR block 11.2µM
CN(c1ccccc1)S(=O)(=O)c1cccc(NC(=O)CSc2nccc(=O)[nH]2)c1	none (no result: Shiga toxin inh, Cycloheximide cs, Sm TGR block, FBPA Giardia inh, LmPK inhibitor)
CCCCCCNC(=O)N[C@@H](C(=O)NCCC[C@H]1CN2C(=NC[C@@H]2Cc2ccccc2)N1CCc1cccc(OC)c1)C(C)C	TbPYK inhibitor inconclusive, Sm TGR block inconclusive
O=C(Nc1ccc(Cl)cn1)c1ccc2nccnc2c1	Shiga toxin inh 132.3, Cycloheximide cs 32.5 (no result: FBPA Giardia inh)
Cc1cccc(C(=O)N/N=C/c2ccc3c(c2)OCO3)n1	none
COc1ccc(-c2ccc(CCC(=O)O)n2-c2ccccc2OC)cc1	Sm TGR block 11µM
Cc1cc(C(=O)Nc2nc(C)c(C(=O)N(C)C)s2)ccc1[N+](=O)[O-]	Shiga toxin inh 54, Cycloheximide cs 34
COCC(C)Nc1ncnc2c1cnn2-c1ccc(C)c(C)c1 (stereo not given)	none (no result: Shiga toxin inh, Cycloheximide cs, FBPA Giardia inh, LmPK inhibitor)
Cc1nnc(NC(=O)c2nc(S(=O)(=O)Cc3ccccc3C)ncc2Cl)s1	Shiga toxin inh 51, Cycloheximide cs 44, Sm TGR block 25µM, FBPA Giardia inh inconclusive
O=C1C(=Cc2ccc(Cl)cc2)Cc2ccccc21	none (no result: Shiga toxin inh, Cycloheximide cs, Sm TGR block, FBPA Giardia inh, LmPK inhibitor)
Cc1ccc(S(=O)(=O)N(CC(=O)NCc2ccco2)Cc2ccc(F)cc2)cc1	Sm TGR block 40µM
Cc1ccc(-c2nc3c(c(SCC(=O)N4CCOCC4)n2)Cc2c(CO)cnc(C)c2O3)cc1	Sm TGR block 35µM
COC(=O)c1cc(S(=O)(=O)NCc2cc(OC)c(OC)c(OC)c2)cn1C	none
O=C(NC(=S)Nc1ccccc1Cl)c1ccco1	Shiga toxin inh 90, Cycloheximide cs 44, Sm TGR block 13µM
CN1CCc2nc(SCC(=O)OC(C)(C)C)c(C#N)cc2C1	Shiga toxin inh 79, Cycloheximide cs 35, FBPA Giardia inh inconclusive
